Measurements as given in PubChem BioAssay (NCI).
This is part of a sample that, as a whole, favours compounds with a hit. Of some 83,000 tested, about 20% had one in any assay.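 Method: cells in 96-well plates; compound added at one concentration; 48 h incubation; percent growth measured; values under 10 scored active.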 A number with no mark means an inactive call. Activity calls are given as the source filed them.

How the values were obtained:
Assay in all cases: NCI-60 one-dose screen, 48 h (100 = growth as untreated, 0 = no growth, -100 = all killed)
Conditions in all cases: 10 µM unless noted
[1] = test system: HCT-15 colon
[2] = test system: HT29 colon
[3] = test system: SNB-75 CNS
[4] = test system: SNB-19 CNS
[5] = test system: U251 CNS
[6] = test system: PC-3 prostate
[7] = test system: SK-MEL-5 melanoma
[8] = test system: UACC-62 melanoma
[9] = test system: LOX IMVI melanoma
[10] = test system: SK-MEL-28 melanoma
[11] = test system: SK-MEL-2 melanoma
[12] = test system: EKVX NSCLC
[13] = test system: SN12C renal
[14] = test system: UO-31 renal
[15] = test system: TK-10 renal
[16] = test system: ACHN renal
[17] = test system: CAKI-1 renal
[18] = test system: CCRF-CEM leukemia
[19] = test system: MOLT-4 leukemia

Row | SMILES | growth [1] | growth [2] | growth [3] | growth [4] | growth [5] | growth [6] | growth [7] | growth [8] | growth [9] | growth [10] | growth [11] | growth [12] | growth [13] | growth [14] | growth [15] | growth [16] | growth [17] | growth [18] | growth [19]
1 | COc1ccc(OC)c(-c2cc(-c3ccc(Cl)cc3)c3c(N)c(C(=O)c4ccc(Cl)cc4)sc3n2)c1 | 106% | 91.1% | 73.6% | 103% | 101% | 81.4% | 107% | 92.2% | 98.3% | 105% | 94.2% | 93.8% | 101% | 75.4% | 102% | 97.4% | 88.5% | 88.7% | 103%
2 | Brc1ccc(Nc2csc(-c3ccccn3)n2)cc1 | 67.4% | 81.4% | 72.3% | 96% | 101% | 85.3% | 95.4% | 67.1% | 72.1% | 109% | 96.4% | 85.4% | 91.6% | 52.2% | 119% | 82.4% | 63.6% | 97.2% | 96.6%
3 | Cn1ccnc1C(=O)/C=C/c1ccc(CC(=O)NC2CCCCC2)cc1 | 33.1% | 15.3% | 3.39% (active) | 46.2% | 31.4% | 59.7% | 71.3% | 73.4% | 44.5% | 92.3% | 108% | 77.4% | 61.2% | 60.4% | 94.8% | 81.3% | 66.9% | 33.5% | 67.7%
4 | COc1cc(F)c(/C=C/c2cc(/C=C/c3cc(OC)c(OC)cc3F)on2)cc1OC | 82.1% | 77.9% | 98.2% | 76.8% | 83.1% | 74% | 91.9% | 66.1% | 81.9% | 82.7% | 76.3% | 102% | 91.6% | 91.2% | 100% | 80% | 90.1% | 91.9% | 91.1%
5 | COc1cc2oc(-c3cccc(C(=O)Nc4ccc(Br)cc4)c3)cc(=O)c2c(OC)c1OC | 40.2% | 39.5% | 81.7% | 80.9% | 65.7% | 53.1% | 56.3% | 63.7% | -20.9% (active) | 35.7% | 71.2% | 60% | 50.9% | 55.7% | 62.5% | 72.5% | 20.6% | 41.9% | 49.5%
6 | c1ccc2c(-c3c[nH]c4ccccc34)c3c(cc2c1)[nH]c1ccccc13 | 47% | 72.5% | 38.4% | 90.9% | 70.1% | 69.9% | 67.3% | 68.3% | 60.1% | 75.3% | 50.6% | 77.4% | 80.8% | 58.3% | 94.1% | 62.1% | 63% | 43.9% | 38.2%
7 | CCSCC1CC(O)(c2ccccc2)CC(c2ccc(F)cc2)O1 (centres undefined) | 17.4% | 2.51% (active) | 33.1% | 36.1% | 20.8% | 9.83% (active) | -36% (active) | 29.2% | 4.29% (active) | 26.9% | 4.62% (active) | 15.2% | -68.9% (active) | 28.6% | 21.9% | 3.1% (active) | -25.2% (active) | 22.9% | -11.9% (active)
8 | OCc1cnc2ccccc2c1NC1CCCCCC1 | 98.4% | 92.1% | 91.4% | 94.4% | 92.6% | 82.2% | 59.7% | 81.7% | 89.2% | 102% | 100% | 78.7% | 93.8% | 67.1% | 96.2% | 92.3% | 73.1% | 85.1% | 91.5%
9 | COc1cccc(/C=N/NC(=O)c2cnn3c2NC(c2ccccc2)C3)c1Oc1ccccc1 (centres undefined) | 49.8% | 41.5% | 60.8% | 75.4% | 83.9% | 72.3% | 73% | 62.3% | 84.5% | 79.1% | 66.2% | 93.7% | 104% | 77.4% | 94.3% | 87% | 78.2% | 79.4% | 75.2%
10 | COC(=O)N[C@H]1CCc2c(Cl)c(OC)c(OC)c(OC)c2-c2ccc(SC)c(=O)cc21 | 9.73% (active) | 13% | 28% | 26.3% | 21.5% | 21.1% | -37.4% (active) | 36.9% | 13.3% | 60.8% | 42.4% | 47.8% | 21.1% | 22.7% | 45.9% | 30.9% | 15.1% | 1.53% (active) | 3.99% (active)
11 | O=Cc1cc2ccccc2nc1Oc1ccc(C(F)(F)F)cc1 | 80.8% | 94.1% | 83.2% | 90.7% | 81.6% | 67.8% | 94.5% | 72.5% | 74.3% | 107% | 101% | 82.4% | 70.5% | 35.1% | 98% | 87.7% | 63.4% | 6.98% (active) | 60.5%
12 | N#CC(C#N)=Cc1cc2ccccc2nc1Oc1ccc(C(F)(F)F)cc1 | 85.1% | 100% | 84.2% | 93.2% | 91.2% | 51.5% | 94.7% | 78.4% | 76.4% | 104% | 103% | 84.1% | 91.9% | 43.8% | 114% | 88.7% | 67.7% | 0.288% (active) | 54.8%
13 | c1ccc2c(-c3nccs3)c[nH]c2c1 | 94.3% | 98.9% | 90.7% | 98.1% | 103% | 81.5% | 95.3% | 93.5% | 99.7% | 100% | 112% | 88.6% | 98.3% | 85.1% | 84.4% | 97.6% | 95.6% | 111% | 91.8%
14 | CN1CCN(C(=O)[C@]23CCC(C)(C)C[C@H]2C2=CC[C@@H]4[C@@]5(C)C/C(=C/c6ccncc6)C(=O)C(C)(C)[C@@H]5CC[C@@]4(C)[C@]2(C)CC3)CC1 | 36.3% | 5.24% (active) | 85.2% | 61.2% | 44.8% | 19.5% | 54.3% | 61% | 40.2% | 74.7% | 78.2% | 80.2% | 49.9% | 37.3% | 77.1% | 65.1% | 75.4% | 19.7% | 2.92% (active)
15 | O=C(CCN1CCCC1)Nc1ccc2c(NCCc3ccccc3)c3ccccc3nc2c1 | 12% | 4.99% (active) | -70.8% (active) | -17.9% (active) | -24% (active) | -36% (active) | 11.2% | -55.1% (active) | -68% (active) | -17.4% (active) | -58.8% (active) | -4.89% (active) | -12.5% (active) | -10.8% (active) | 3.29% (active) | 11% | 4.47% (active) | -9.81% (active) | -17.6% (active)
16 | COc1cc2oc(-c3cccc(C(=O)Nc4ccc(Cl)cc4)c3)cc(=O)c2c(O)c1OC | 70.2% | 66.2% | 24.4% | 28.4% | 23% | 55.1% | 58.7% | 42.7% | 69.8% | 67.8% | 83.1% | 77.2% | 41.5% | 47% | 75.5% | 33.4% | 55% | 75.6% | 74.1%
